For 20 compounds, growth inhibition results are on record in PubChem BioAssay (NCI).

The structures appear in SMILES notation. The panel holds about 79,000 compounds, 15% with a hit somewhere; the sample as a whole holds those more often. Unmarked numbers belong to inactive results. Activity calls are given as the source filed them. Rule as the data show it: active = growth inhibition above about 70%; inactive = the rest.

Assay [1] in a line: NCI Yeast Anticancer Drug Screen. Data for the rad50 strain (AID 155).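 Also: 0% = growth of vehicle-only cultures of the same strain.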 Conditions: S. cerevisiae rad50 strain growth inhibition; at 50.0 µM; active compounds read high. The method, boiled down: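 Vehicle-treated cultures provide the reference for the growth inhibition reported for compound-exposed, repair-deficient yeast.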
The nature of assay [2]: NCI Yeast Anticancer Drug Screen. Data for the mec2-1 strain (AID 157). Conditions: S. cerevisiae mec2-1 strain, at 50.0 µM, active compounds read high. The method, boiled down: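 Mutant yeast (mec2-1) grown with compound; growth inhibition relative to vehicle control reported.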
Assay [3] can be described thus: NCI Yeast Anticancer Drug Screen. Data for the sgs1 mgt1 strain (AID 161).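 Also: 0% = growth of cultures given vehicle only.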 Conditions: S. cerevisiae sgs1 mgt1 strain, at 50.0 µM, active compounds read high. An outline of the steps:
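Compounds are added to genetically altered yeast, and growth is compared with cultures given vehicle alone to give percent inhibition.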

Assay [4] can be described thus: NCI Yeast Anticancer Drug Screen. Data for the cln2 rad14 strain (AID 165).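 Also: 0% = growth equal to vehicle treated cultures.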 Conditions: S. cerevisiae cln2 rad14 strain, at 50.0 µM, active compounds read high. An outline of the steps:
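Readout is yeast growth inhibition versus vehicle-treated controls, using a strain with cln2 and rad14 alterations exposed to compound.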

A short description of assay [5]: NCI Yeast Anticancer Drug Screen. Data for the bub3 strain (AID 167). Conditions: S. cerevisiae bub3 mutant strain, at 50.0 µM, active compounds read high. The method, boiled down:
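Mutant yeast screening strain plus compound; vehicle-treated cultures serve as the 0% inhibition reference.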

Assay [6] in a line: NCI Yeast Anticancer Drug Screen. Data for the mlh1 rad18 strain (AID 175). Conditions: S. cerevisiae mlh1 rad18 strain growth inhibition; at 50.0 µM; active compounds read high. An outline of the steps: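 Genetically defined yeast (DNA repair-deficient) exposed to compounds; growth inhibition determined relative to vehicle.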

On to `O=C1c2ccccc2C(=O)N1CC(O)CCl` (stereo not given), for which the growth inhibition in assay [1] is -21.3%; in assay [2] it was -30.4%; in assay [3], -0.45%; in assay [4], 12%; in assay [5], -14.5%; in assay [6], -26.5%.
In the case of `O=C(Nc1nc2ccsc2s1)c1ccccc1`, the growth inhibition in assay [1] is -15.8%; in assay [2] it was -3%; in assay [3], -4%; in assay [4] it was -34.9%; in assay [5] it was -8%; in assay [6], -10.8%.
Regarding `NC(Cc1ccccc1)(C(=O)O)C(=O)O`, the growth inhibition in assay [1] was -12.7%; in assay [2], 1.45%; in assay [3] it was -11.4%; in assay [4], -31.8%; in assay [5], -22.1%; in assay [6], 15.7%.
On to `O=C(O)COc1c(Cl)cc(Cl)cc1Cl`, for which the growth inhibition in assay [1] was -34.7%; in assay [2] it was -37%; in assay [3], -29.6%; in assay [4], -15.4%; in assay [5] it was -39.9%; in assay [6], -31.6%.
For the compound `CCCCCCCCCCCCOP(=O)(O)OP(=O)(O)OCC1OC(n2cc(C)c(=O)[nH]c2=O)CC1O` (stereo not given), the growth inhibition in assay [1] was 35.4%; in assay [2], 13.9%; in assay [3] it was 47%; in assay [4], 14.7%; in assay [5], 14.4%; in assay [6], 7.55%.
In the case of `CC(C)(C)/C=N/Nc1ccc([N+](=O)[O-])cc1[N+](=O)[O-]`, the growth inhibition in assay [1] was 26.4%; in assay [2], 15.1%; in assay [3], -0.05%; in assay [4], -40.2%; in assay [5] it was 11.7%; in assay [6] it was -13.3%.
In the case of `CCCCNC(=O)c1c(Cl)c(Cl)c(Cl)c(Cl)c1C(=O)O`, the growth inhibition is 37.3% in assay [1]; 17.1% in assay [2]; 4.85% in assay [3]; 17.5% in assay [4]; 16.5% in assay [5]; 28.2% in assay [6].
In the case of `c1cn2cnnc2n2cnnc12`, the growth inhibition is -2.7% in assay [1]; -13% in assay [2]; -15.6% in assay [3]; -32% in assay [4]; -0.8% in assay [5]; -9.8% in assay [6].
Regarding `CCOC(=O)NC(CC)c1ccc2oc3ccccc3c2c1` (stereo not given), the growth inhibition in assay [1] was -10.5%; in assay [2] it was 1.9%; in assay [3], 20.4%; in assay [4], -4.15%; in assay [5], 32%; in assay [6], -15.3%.
Take `CCC(Cl)COP(=O)(CC(Cl)CC)OC(C)P(=O)(OCC(Cl)CC)OCC(Cl)CC` (stereo not given): the growth inhibition in assay [1] was 98% (active); in assay [2] it was 98.3% (active); in assay [3] it was 98.7% (active); in assay [4], 97.5% (active); in assay [5], 97.2% (active); in assay [6], 98.4% (active).
`CC1=CC(=O)N(NC(N)=O)C1=O`: the growth inhibition in assay [1] was -11.4%; in assay [2] it was -2.9%; in assay [3] it was -9.5%; in assay [4] it was -27.9%; in assay [5], -16.4%; in assay [6] it was 2.15%.
As for `Cc1ccc(C(C)C)cc1OCCOCCCl`, the growth inhibition was -2.25% in assay [1]; 12.8% in assay [2]; -4.85% in assay [3]; -148% in assay [4]; -1% in assay [5]; 10.8% in assay [6].
Turning to `Cc1ccc2oc(=O)c(C(=O)Nc3nc(C45CC6CC(CC(C6)C4)C5)cs3)cc2c1`, the growth inhibition in assay [1] is -23.1%; in assay [2], -22.9%; in assay [3] it was -23.6%; in assay [4] it was 13%; in assay [5], -30.5%; in assay [6] it was -26.2%.
Regarding `Cc1cc(=O)[nH]c2ccc(Cc3ccc(Cl)cc3)cc12`, the growth inhibition in assay [1] was 12.8%; in assay [2] it was 1.75%; in assay [3], 4.9%; in assay [4], 7.6%; in assay [5], 3.1%; in assay [6], 1.65%.
`O=C(Cc1ccccc1)c1c[nH]c2c(O)ccc(O)c12`: the growth inhibition is -15.1% in assay [1]; -9.25% in assay [2]; -12.3% in assay [3]; -49.1% in assay [4]; -13.9% in assay [5]; -8.45% in assay [6].
In the case of `C=CCNC(=S)Nc1cccc(O)c1`, the growth inhibition in assay [1] is -8.05%; in assay [2], -11.6%; in assay [3], -11.6%; in assay [4], -31.8%; in assay [5], -10.9%; in assay [6], -2.55%.
For the compound `Cc1ccc(N=Nc2ccc([N+](=O)[O-])cc2)c([N+](=O)[O-])c1`, the growth inhibition in assay [1] is 10.9%; in assay [2], -11.2%; in assay [3], -4.5%; in assay [4], 17.4%; in assay [5] it was 18.4%; in assay [6], -12.6%.
With `CCCOC(=O)CNC(=O)OC(C)(C)C`, the growth inhibition in assay [1] is 17.6%; in assay [2], 14.8%; in assay [3], 1.15%; in assay [4], 0.55%; in assay [5], -4.95%; in assay [6], -4.35%.
With `NC(=O)c1[nH]c(/N=N/c2nc[nH]c2C(N)=O)nc1N`, the growth inhibition is 24.9% in assay [1]; 21.6% in assay [2]; 9.95% in assay [3]; -17.1% in assay [4]; -4.65% in assay [5]; 16.4% in assay [6].
For `CCN(CC)c1c(C)nnn1C1OC(COC(C)=O)C(OC(C)=O)C(OC(C)=O)C1OC(C)=O` (stereo not given), the growth inhibition in assay [1] is -0.8%; in assay [2], -10.9%; in assay [3], -19.9%; in assay [4], 3.15%; in assay [5] it was 11.8%; in assay [6], -12%.
